Assay outcomes: PubChem, Center for Chemical Genomics, University of Michigan
Dicer processing: blocks human Dicer maturation of pre-miR-21; Q9UPY3; cat-ELCCA pre-miR-21 Dicer processing, chemiluminescence; stronger effect = higher value; z-score at 25 µM; actives 6% (n = 47,000); in the data active = z-score above about 3, passing the limit was not always enough;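 also: plate controls were vehicle for no effect and no enzyme for full effect; higher signal means more uncleaved substrate so more Dicer inhibition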
Target sequence (Q9UPY3 whole entry, looked up): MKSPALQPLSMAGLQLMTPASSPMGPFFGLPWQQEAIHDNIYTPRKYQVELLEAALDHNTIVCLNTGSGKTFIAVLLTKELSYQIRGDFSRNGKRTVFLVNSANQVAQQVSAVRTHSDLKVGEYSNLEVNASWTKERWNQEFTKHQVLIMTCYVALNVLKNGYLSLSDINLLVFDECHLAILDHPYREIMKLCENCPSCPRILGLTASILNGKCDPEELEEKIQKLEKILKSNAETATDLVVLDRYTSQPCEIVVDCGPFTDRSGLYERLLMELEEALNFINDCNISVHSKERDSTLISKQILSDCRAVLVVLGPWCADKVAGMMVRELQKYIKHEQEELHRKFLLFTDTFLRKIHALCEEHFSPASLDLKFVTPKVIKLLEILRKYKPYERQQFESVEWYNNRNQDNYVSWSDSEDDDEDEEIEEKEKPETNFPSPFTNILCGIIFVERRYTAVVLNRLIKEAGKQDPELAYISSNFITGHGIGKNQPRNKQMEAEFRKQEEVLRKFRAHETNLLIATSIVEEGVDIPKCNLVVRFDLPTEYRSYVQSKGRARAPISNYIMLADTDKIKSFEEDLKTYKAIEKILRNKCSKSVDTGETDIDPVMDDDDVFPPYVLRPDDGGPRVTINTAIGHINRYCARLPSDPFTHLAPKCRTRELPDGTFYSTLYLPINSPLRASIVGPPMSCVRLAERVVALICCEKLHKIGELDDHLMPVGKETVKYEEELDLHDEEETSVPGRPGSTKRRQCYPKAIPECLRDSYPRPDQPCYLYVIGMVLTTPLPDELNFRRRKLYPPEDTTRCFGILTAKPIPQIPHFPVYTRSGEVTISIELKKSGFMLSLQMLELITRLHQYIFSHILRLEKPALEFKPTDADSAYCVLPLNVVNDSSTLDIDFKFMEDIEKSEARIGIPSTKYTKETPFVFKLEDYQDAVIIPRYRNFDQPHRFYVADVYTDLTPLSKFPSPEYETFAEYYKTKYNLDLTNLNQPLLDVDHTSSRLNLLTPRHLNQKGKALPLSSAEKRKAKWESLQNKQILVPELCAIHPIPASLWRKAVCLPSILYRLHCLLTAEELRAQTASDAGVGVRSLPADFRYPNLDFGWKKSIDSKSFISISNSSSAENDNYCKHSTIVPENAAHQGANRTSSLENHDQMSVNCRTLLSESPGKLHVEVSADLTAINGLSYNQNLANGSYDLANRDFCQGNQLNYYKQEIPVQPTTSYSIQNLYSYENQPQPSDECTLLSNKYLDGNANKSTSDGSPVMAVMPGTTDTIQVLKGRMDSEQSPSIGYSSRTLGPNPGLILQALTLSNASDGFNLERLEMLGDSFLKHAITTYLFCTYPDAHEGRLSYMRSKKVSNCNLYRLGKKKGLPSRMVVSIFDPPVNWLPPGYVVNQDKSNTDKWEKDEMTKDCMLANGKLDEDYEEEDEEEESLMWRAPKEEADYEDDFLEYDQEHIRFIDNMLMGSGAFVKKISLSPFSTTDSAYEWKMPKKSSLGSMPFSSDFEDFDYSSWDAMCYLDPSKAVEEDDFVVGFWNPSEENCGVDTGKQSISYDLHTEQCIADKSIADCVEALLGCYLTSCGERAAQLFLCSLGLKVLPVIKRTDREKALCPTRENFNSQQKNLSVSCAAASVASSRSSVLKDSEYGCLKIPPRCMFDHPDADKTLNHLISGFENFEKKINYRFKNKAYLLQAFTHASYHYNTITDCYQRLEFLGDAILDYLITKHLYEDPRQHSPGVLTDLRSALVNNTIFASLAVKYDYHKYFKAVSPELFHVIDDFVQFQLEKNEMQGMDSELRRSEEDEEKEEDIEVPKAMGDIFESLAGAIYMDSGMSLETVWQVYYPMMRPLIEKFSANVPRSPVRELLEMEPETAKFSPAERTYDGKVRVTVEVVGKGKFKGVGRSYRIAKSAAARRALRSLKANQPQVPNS
An asterisk follows results filed as active. This excerpt belongs to a sample that is enriched for hits.

SMILES	Dicer processing
CC(C)(C)c1nc2scc(-c3ccc(Cl)cc3)n2n1	0.29
Cc1[nH][nH]c(=O)c1C(c1c(C)[nH][nH]c1=O)c1c[nH]c2ccccc12	-6.8
CCOCCOC(=O)C1=C(C)NC2=C(C(=O)CC(c3cccs3)C2)C1c1ccc(O)c(OC)c1 (stereo unspecified)	5*
Cc1c(C)c(C)c(S(=O)(=O)Nc2cc(Cl)cc(Cl)c2)c(C)c1C	0.7
c1ccc(-c2ccc(-c3nc(-c4ccccn4)no3)cc2)cc1	5.2*
O=C(Nc1ccc2ccccc2n1)c1ccccc1Cl	3.2*
Fc1ccc(N/N=C/Cc2nnnn2-c2ccccc2)c(F)c1	3.9*
COc1ccc(OC(=O)c2c(C)nn(-c3ccccc3)c2C)cc1	0.4
CC(c1ccccc1)n1c(C2CC(=O)N(c3ccccc3)C2)nc2ccccc21 (stereo unspecified)	4.7*
Cn1ccnc1SCC(=O)Nc1nc(-c2ccc(Cl)cc2)cs1	0.23
COC(=O)c1ccccc1C(=O)c1ccc(Cl)cc1	1.1
CCOC(=O)C1=C(C)Nc2nnnn2C1c1cc(Br)ccc1OCC (stereo unspecified)	1.5
Cc1c(S(=O)(=O)Nc2ccc3c(c2)OCCO3)sc2ccc(Cl)cc12	0.83
CCOC(=O)C1CCN(c2ccc(C(C)=O)cc2N)CC1	-0.38
Cc1ccc(-c2nc(-c3cccnc3)no2)cc1C	2
Cn1c(=O)c2c(nc(NC3CCCCC3)n2Cc2ccccc2)n(C)c1=O	3.6*
O=C1NC(=S)/C(=C/c2ccccc2O)S1	-1.5
COc1cc2nc(-c3ccc(C)cc3)oc(=O)c2cc1OC	-1.4
C=CCN1C(=O)C(O)(CC(=O)c2ccc(C)cc2)c2ccccc21 (stereo unspecified)	-0.13
COC(=O)c1sc2nc(C(OC)OC)ccc2c1N	0.4
CC(=O)[C@H]1CC[C@H]2[C@@H]3CCC4=CC(=O)CC[C@]4(C)[C@H]3CC[C@]12C	1.4
O=C(COc1nnc(SCC(=O)c2ccc3c(c2)OCCO3)n1C1Cc2ccccc2C1)c1ccc(F)cc1	0.16
Cc1ccc(OC2=NS(=O)(=O)c3ccccc32)cc1	0.25
Cc1cccc(C2Nc3cccc4cccc(c34)N2)c1	3.6*
CSC(=NCCSCc1c(Cl)cccc1Cl)NC#N	-0.9
SMILES	Dicer processing
Cn1c(=O)c2c(ncn2Cc2ccc(Cl)cc2)n(C)c1=O	-0.04
CC(=O)c1cc2cc(Cl)cc(Cl)c2o1	1
c1ccc(-c2cc3ncnc(N4CCSCC4)c3s2)cc1	12
Cn1c(Cc2ccccc2)nc2c(c1=O)C1(CCCCC1)Cc1ccccc1-2	-1.6
COCCCN1C(=O)c2cccc3c(N4CCOCC4)ccc(c23)C1=O	0.75
COc1ccc(-c2cc(-c3ccccc3)n3ncnc3n2)cc1	-0.22
COc1ccc2nc(SCCN3CCOCC3)[nH]c2c1	1
CC(C1CC1)N(C(=O)CCC(=O)O)c1ccccc1 (stereo unspecified)	1
CCc1ccc(C2c3c(oc4ccc(F)cc4c3=O)C(=O)N2c2nc(C)c(C)s2)cc1 (stereo unspecified)	0.04
O=C(CSc1nnnn1-c1ccccc1)Nc1cccc(F)c1	0.09
CN(C)CCN1C(=O)C(O)=C(C(=O)c2cc3ccccc3o2)C1c1cccc(Oc2ccccc2)c1 (stereo unspecified)	0.92
COc1ccccc1CC(=O)Nc1ccc2ccccc2n1	-0.4
O=C(Nc1ccc(Cl)cc1)N1CCOC1c1cccs1 (stereo unspecified)	4.2*
NS(=O)(=O)c1ccc(-c2cc(C(F)(F)F)ccn2)s1	0.71
N#CC1=C2N=C(N)c3ccccc3N2C2=C(C(=O)CCC2)C1c1ccc(F)cc1 (stereo unspecified)	0.21
N#Cc1ccc(CSC(N)=Nc2ccccc2)cc1	-0.99
Cc1ccc(CSc2nc3ncccc3[nH]2)cc1	4.3*
CCCS(=O)(=O)N1CCN(Cc2cc(Br)ccc2O)CC1	2.6
CC1C/C(=N\Nc2ccc(Br)cc2)c2cc(Cl)ccc2S1 (stereo unspecified)	3.2*
CCCc1nnc(NC(CC)OC(=O)c2cc(C)nc3ccccc23)s1 (stereo unspecified)	3.1*
O=[N+]([O-])c1ccc(NS(=O)(=O)c2ccc(Cl)cc2)c(Cl)c1	0.14
Oc1cccc(N2Cc3ccccc3C2)c1	4.4*
CC(C)C(NC(=O)OCc1ccccc1)C(=O)NCC(=O)O (stereo unspecified)	0.24
CCOC(=O)c1cnn2c1NC(c1ccc(Cl)cc1)CC2C(F)(F)F (stereo unspecified)	-0.56
Cc1cc(NC(=O)CC2NCCN(Cc3ccccc3)C2=O)no1 (stereo unspecified)	-0.61
SMILES	Dicer processing
O=C(Oc1cccc2cccnc12)c1ccc(Br)cc1	4.6*
CCCCc1c(O)nc(SCCC(=O)O)[nH]c1=O	-0.2
CN(C)c1ccc(-c2nc3n(n2)C(c2ccc(F)cc2)C2=C(CC(C)(C)CC2=O)N3)cc1 (stereo unspecified)	4.6*
Cc1ccc(C2CC(C(F)(F)F)n3ncc(C(=O)NCc4c(C)nn(C)c4C)c3N2)cc1 (stereo unspecified)	0.35
Cc1ccc(-n2cccc2C(=O)C(F)(F)F)c([N+](=O)[O-])c1	-0.41
CC(C)(C)NC(=S)N/N=C/c1ccc(O)cc1O	2.2
COC(=O)C1=CC=C(c2ccc(OC)cc2)SC1	-0.72
CCCCCNc1nc(C)nc2c1sc1nc3c(cc12)COC(C)(C)C3	0.74
CSc1ncc2c(n1)CC(C)(C)C/C2=N\OC(=O)c1ccccc1Cl	-0.53
CCCCC(CC)C(=O)Nc1nc2ccc(S(C)(=O)=O)cc2s1 (stereo unspecified)	4.8*
COc1cc(C(=O)Nc2ccc3n[nH]nc3c2)cc(OC)c1OC	-0.91
CC1=C(C(=O)OCCOC(C)C)C(c2cccc(Cl)c2)C2=C(CC(c3cccs3)CC2=O)N1 (stereo unspecified)	-0.16
Cn1nc(-c2ccc(Sc3ccc(Cl)cc3)s2)cc1C(F)(F)F	-0.62
C=CCn1c(N)cc(=O)nc1SCC(=O)Nc1ccccc1	0.4
Cc1ccc(S(=O)(=O)Nc2cc(-c3ccc(C(C)(C)C)cc3)[nH]n2)cc1	-7.2
NS(=O)(=O)c1ccc(CCNS(=O)(=O)c2ccc(Cl)cc2)cc1	3.4*
Cc1ccc(C)c(NS(=O)(=O)c2ccc3c4c(cccc24)C(=O)N3)c1	2.6
CCOCCOC(=O)C1=C(C)NC2=C(C(=O)CC(C)(C)C2)C1c1ccc(OC(C)=O)cc1 (stereo unspecified)	-0.49
Cc1ccc(SCc2ccccc2-c2nc3ccccc3[nH]2)cc1	-1.4
CCOC(=O)CC(=O)CSc1nc(C)c2cc(OCC)ccc2n1	0.05
CCCS(=O)(=O)c1c(S(=O)(=O)CCC)c2ccccn2c1C(=O)OC	0.22
COc1ccccc1NC(=S)N/N=C/c1ccco1	1.4
CNS(=O)(=O)c1ccc2[nH]c(=O)c(=O)[nH]c2c1	0.69
CC(C)(C)c1ccc(OCc2ccc(C(=O)O)cc2)cc1	-1.3
O=C(c1cn(CC(=O)N2CCCCC2)c2ccccc12)C1CC1	1
SMILES	Dicer processing
N#Cc1c(N2C(=O)c3ccccc3C2=O)sc2c1CCCC2	-1.5
COc1ccc(C2CC(=O)C3=C(C2)Nc2ccccc2NC3c2cccc(O)c2)cc1 (stereo unspecified)	0.54
CC(=O)c1cc([N+](=O)[O-])c(SCCO)s1	0.5
OCCSc1nnnn1-c1ccccc1	-1.3
NC(=O)c1nn2c(c1Br)NC(c1ccccc1)CC2C(F)(F)F (stereo unspecified)	3.8*
COc1ccc(N2C(=O)CSC2c2ccc(Cl)cc2)cc1 (stereo unspecified)	0.97
Cc1ccc(C(=O)/C=C/Sc2nc3cc(Cl)ccc3s2)cc1	0.77
O=C(Nc1csc(C(F)(F)F)c1-c1ccccc1)C(Cl)(Cl)Cl	-0.5
O=C(O)C1C2C=CC(C2)C1C(=O)NCc1ccccn1 (stereo unspecified)	-1.3
COc1cccc(C2=NN3C(C2)c2cc(Br)ccc2OC3c2cccnc2)c1 (stereo unspecified)	7.2*
